The values that follow come from ChEMBL document CHEMBL1157539, “Thousands of chemical starting points for antimalarial lead identification” (Nature, 2010).

Holding throughout (format): functional
In experiment [1] the test system is Plasmodium falciparum. As to the kind of experiment: GSK_TCMDC: Inhibition of Plasmodium falciparum 3D7 in whole red blood cells, using parasite LDH activity as an index of growth. Test compounds present at 2uM.
Experiment [2] has as its system Plasmodium falciparum. As to the kind of experiment: GSK_TCMDC: Inhibition of Plasmodium falciparum Dd2 in whole red blood cells, using parasite LDH activity as an index of growth. Test compounds present at 2uM.
For experiment [3], the system named is HepG2. As to the kind of experiment: GSK_TCMDC: Percent inhibition of human HepG2 cell line. Test compounds present at 10uM.

What is called Inhibition is the change of the read-out against control, counted positive when it falls. A higher Inhibition goes with strong suppression.

As for `Cl.O=C(NCCCCN1CCC(O)(c2ccc(Cl)cc2)CC1)c1ccc(Br)cc1`, the Inhibition in experiment [1] came to 82%; in experiment [2], 48%; in experiment [3] it was 41%.

Take `CCCCCC(=O)N1CCOC(CCN2CCc3c(c4ccccc4n3C)C2)(c2ccc(Cl)c(Cl)c2)C1` (stereo not given): the Inhibition in experiment [1] is on record as 95%; in experiment [2] it was 80%; in experiment [3], 24%.

On to `CN1CCC=C(C(=O)NCC(C)(C)c2nc(-c3ccc(Cl)c(O)c3)c(-c3ccncc3)[nH]2)C1.Cl`, for which the Inhibition in experiment [1] was found to be 96%; in experiment [2], 96%; in experiment [3], 39%.

Take `O=C(/C=C/c1cccc(C(F)(F)F)c1)NCCCCCN1CCC(c2c[nH]c3ccccc23)CC1`: the Inhibition in experiment [1] stood at 90%; in experiment [2], 14%; in experiment [3], 70%.

Take `CCCCCCCC1CC(CC(=O)Nc2ccnc3ccc(OC)cc23)CN1C(=O)OC(C)(C)C` (stereo not given): the Inhibition in experiment [1] was determined as 100%; in experiment [2], 34%; in experiment [3], 1%.

For `CCOC(=O)c1ccc(COc2ccc(C)nc2)cc1`, the Inhibition came out at 100% in experiment [1], 0% in experiment [2] and 14% in experiment [3].

Turning to `Clc1ccc(Cc2nc3ccccc3[nH]2)cc1Cl`, the Inhibition in experiment [1] is on record as 98%; in experiment [2] it was 2%; in experiment [3] it was 5%.

On to `CC1(C)OC[C@]2(C)[C@@H](CC[C@]3(C)C4=CC(=O)CCC4CC[C@@H]23)O1` (stereo not given in full), for which the Inhibition in experiment [1] came to 97%; in experiment [2] it was 95%; in experiment [3], 0%.

For `O=C(NC1CCN(CCC[C@]2(c3ccc(Cl)c(Cl)c3)CCCN(C(=O)c3ccccc3)C2)CC1)c1ccc(F)cc1`, the Inhibition in experiment [1] is 90%; in experiment [2] it was 68%; in experiment [3], 52%.

As for `CCCCCCCN1CCC(NC(=O)Nc2ccnc3ccc(OC)cc23)C(C(=O)OCC)C1.O=C(O)C(=O)O` (stereo not given), the Inhibition in experiment [1] came out at 100%; in experiment [2], 73%; in experiment [3], 11%.

As for `O=C(Nc1ccc(CCNCCCc2ccccc2)cc1)Nc1ccc(Cl)c(Cl)c1`, the Inhibition worked out at 100% in experiment [1], 99% in experiment [2] and 33% in experiment [3].

For the compound `CN1CCC(N2CCN(Cc3cccc(-c4ccc(-c5nc6cc(F)ccc6[nH]5)cc4)c3)CC2)CC1.O=C(O)C(F)(F)F`, the values for the Inhibition in experiment [1], in experiment [2] and in experiment [3] were 100%, 100% and 92%, respectively.

For `CC(Cc1ccc(CN(CC(N)=O)Cc2ccc(CC(C)NCCc3cccc(Cl)c3)cc2)cc1)NCCc1cccc(Cl)c1.O=C(O)C(F)(F)F` (stereo not given), the Inhibition in experiment [1] worked out at 95%; in experiment [2] it was 68%; in experiment [3] it was 26%.

Consider `Fc1ccc2[nH]c(-c3ccc(-c4cccc(CN5CCC(CCN6CCCCC6)CC5)c4)cc3)nc2c1.O=C(O)C(F)(F)F`, for which the Inhibition in experiment [1] is recorded as 100%; in experiment [2] it was 100%; in experiment [3], 96%.

Regarding `COc1ccc(NC(=O)/C=C/c2ccc(Oc3ccccc3Cl)c([N+](=O)[O-])c2)cc1OCCN(C(C)C)C(C)C`, the Inhibition in experiment [1] was 99%; in experiment [2], 97%; in experiment [3], 31%.

In the case of `COc1ccc2nccc([C@@H](O)CN3CCC(NCc4ccc5c(c4)N(C)C(=O)CO5)CC3)c2c1.O=C(O)C(=O)O`, the Inhibition amounted to 100% in experiment [1], 95% in experiment [2] and 0% in experiment [3].

For the compound `CCCCCC(C)C(C)c1cc(OC(N)=O)c2c(c1)OC(C)(C)C=C2c1ccncc1` (stereo not given), the Inhibition in experiment [1] was found to be 96%; in experiment [2], 0%; in experiment [3], 81%.

For `O=C(O)C(F)(F)F.c1ccc(C2CCN(Cc3ccc(-c4c[nH]c5nc(NC6CCCC6)ncc45)cc3)CC2)cc1`, the Inhibition in experiment [1] was found to be 82%; in experiment [2], 9%; in experiment [3] it was 39%.

Regarding `Nc1c2c(nc3ccc(Oc4ccc(Br)cc4Br)cc13)CCCC2`, the Inhibition in experiment [1] is recorded as 99%; in experiment [2], 47%; in experiment [3], 33%.

For the compound `Cc1nc2cc(/C=C/C(=O)NC3CCC(CCN4CCc5ccc(C#N)cc5CC4)CC3)ccc2[nH]1.Cl` (stereo not given), the results for the Inhibition in experiment [1], in experiment [2] and in experiment [3] were 88%, 21% and 7%, respectively.

With `O=C(Nc1cccc(-c2ccc(CN3CCCC3)cc2)c1)c1ccc(Cl)cc1.O=C(O)C(F)(F)F`, the Inhibition in experiment [1] came out at 100%; in experiment [2] it was 47%; in experiment [3], 29%.

On to `COc1cccc(CNc2ncc(-c3ccsc3)c(-c3nccs3)n2)c1`, for which the Inhibition in experiment [1] worked out at 89%; in experiment [2] it was 82%; in experiment [3], 9%.

For `Cn1nc(-c2ccc(NC(=O)Nc3cc(C(F)(F)F)ccc3F)cc2)c2cnc(NCCCCN3CCCC3)nc21.O=C(O)C(F)(F)F`, the values for the Inhibition in experiment [1], in experiment [2] and in experiment [3] were 98%, 74% and 88%, respectively.

In the case of `CC(C)COc1ccc(Cl)cc1Cc1ccc(-c2nc3cnc4ccccc4c3[nH]2)o1`, the results for the Inhibition in experiment [1], in experiment [2] and in experiment [3] were 87%, 26% and 21%, respectively.

For the compound `CCc1cn2c3c(cc(C(=O)N[C@@H](Cc4cccc(Cl)c4)[C@H](O)CNC4CC4)cc13)N(C)S(=O)(=O)CC2.O=CO`, the values for the Inhibition in experiment [1], in experiment [2] and in experiment [3] were 98%, 98% and 10%, respectively.

`O=C(O)C(F)(F)F.Oc1ccc2[nH]c(-c3cccc(F)c3)nc2c1CNCc1ccccc1`: the Inhibition in experiment [1] was determined as 92%; in experiment [2], 55%; in experiment [3], 29%.

As for `O=C(Nc1cccc(-c2nn3ccccc3c2-c2ccnc(Nc3cccc(N4CCCC4=O)c3)n2)c1)c1cc(F)ccc1F`, the Inhibition in experiment [1] is 99%; in experiment [2], 51%; in experiment [3], 59%.

With `Cc1cccc2nc(-c3cccc(-c4ccc(NC(=O)CS(C)(=O)=O)cc4)c3)[nH]c12`, the Inhibition in experiment [1] worked out at 85%; in experiment [2] it was 8%; in experiment [3], 3%.

Take `COc1cccc(-c2c(C#N)c(N)nc3c2c(C)nn3-c2ccccc2)c1O`: the Inhibition in experiment [1] was found to be 100%; in experiment [2], 100%; in experiment [3], 4%.

With `CC(C)CCNC(=O)C1Cc2c([nH]c3ccc(Br)cc23)C2(CCN(Cc3ccccc3)CC2)N1` (stereo not given), the Inhibition in experiment [1] was determined as 96%; in experiment [2], 68%; in experiment [3] it was 100%.
